Results on 58 molecules are retold here after PubChem BioAssay AID687014 (The Scripps Research Institute Molecular Screening Center, 2013).

The structures appear in SMILES notation. The whole screen tested about 370,000 compounds, of which about 6,800 (1.8%) were called active. The sample as a whole holds a higher share of actives than the screen did. Unmarked numbers belong to inactive results.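 How the source made its calls: active means activation above a cutoff set at the mean of all screened compounds plus 3 SD (cut at about 10% in these data); inactive means the rest.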

The assay has as its system Nuclear hormone receptor DAF-12 (Heterodera glycines), GAL4 fusion. Kind of assay: hgDAF-12 GAL4 fusion reporter activation – cell-based, luminescence, HEK293, UAS-luciferase, primary screen (AID 687014).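 Further: 0% = DMSO wells and 100% = sodium butyrate wells.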 The note with it: HEK293 GAL4-hgDAF12 UAS-luciferase reporter, agonist luminescence; at 6.8 µM; stronger effect = higher value; normalized to butyrate control. On the technique in general: Reporter assays use an easily measured gene product as a stand-in for the process of interest.
For the molecule `C[C@H]1[C@H](NC(=O)c2cccc(N(C)C)c2)CC[C@@]23CCCN2C(=O)CCC[C@@H]13`, the activation is 4.78%.
For the molecule `COC(=O)N1Cc2ccnnc2CC1c1ccccc1Br` (stereo not drawn), the activation is 0.66%.
In the case of `C=CCN=C1NC(c2ccccc2)C(C(=O)OC)=C(C)N1Cc1ccc(C(F)(F)F)cc1` (stereo not drawn), the activation was 0.51%.
The same measure for `CCOC(=O)C1CCN(C(=O)C(C)(C)NC(=O)Nc2ccc(F)c(F)c2)CC1`: -0.28%; for `COc1ccc(C2=Nc3cc(C)ccc3OC2)cc1`: 15.9% (active).
The figure for `COc1ccc(C2Nc3ccccc3C(=O)N2Cc2cccs2)cc1COc1c(C)cccc1C` (stereo not drawn) is 1.89%.
The figure for `COc1ccc(Cn2cc(CN3[C@@H](CC(C)C)COc4cc(Br)ccc4S3(=O)=O)nn2)cc1` is 2.35%; for `COCc1[nH]nc2c1C(c1ccccc1)N(c1ccccc1)C2=O` (stereo not drawn) it is 0.79%; for `Cc1noc(C)c1/C=N/Nc1ccc2ccccc2n1` it is 12.8% (active).
Regarding `CN1OC[C@@H]2CN[C@H](c3ccc(-c4ccccc4)cc3)C[C@@H]21`, the activation is 10.5% (active).
The figure for `COC(=O)C1=C(C)N(Cc2ccccc2C(F)(F)F)C(=NCC2CC2)NC1c1cccc(Cl)c1` (stereo not drawn) is 4.82%; for `CC(C)(C)c1nnc(NC(=O)C2c3ccccc3Oc3ccccc32)s1` it is 0.43%; for `CCOc1ccc(/C=N\NC(=O)c2c(C)nc3cc(C)ccn23)cc1` it is -0.25%.
Regarding `COc1ccc2c(c1)CN1CN(CCc3ccccc3)S(=O)(=O)CC21` (stereo not drawn), the activation was 0.93%.
The same measure for `CC(=O)c1cccc(NC(=O)Nc2ccc(C)cc2)c1`: 11.1% (active); for `O=C(NCCC1=CCCCC1)c1ccc(-n2cncn2)cc1`: 11.6% (active).
The figure for `COc1ccc(-c2cc3n(n2)CCc2nc4ccccc4n2-3)cc1` is 1.57%.
The same measure for `COc1cccc(CNC(=O)[C@H]2CCCN2C(=O)[C@H]2CCCN2C(=O)C2CCCCC2)c1`: -1.24%; for `CC(C)CC(=O)N/C(N)=N/c1nc2ccccc2s1`: 9.05%.
In the case of `Cc1ccc(N)cc1CN1CCN(c2ncc(Cc3ccccc3)cn2)CC1`, the activation is 0.77%.
For the molecule `Cc1csc(NC(=O)Nc2ccccc2[N+](=O)[O-])n1`, the activation was 25.4% (active).
The same measure for `CNc1cncc(-c2cccc(C(=O)N3CCOCC3)c2)n1`: -2.58%.
The figure for `OC(CCl)CCl` is 2.07%.
The figure for `CC(=O)C1=C(C)N(Cc2ccc(Cl)cc2)C(=S)NC1c1ccc(F)cc1` (stereo not drawn) is 3.22%; for `O=C(NN=Cc1ccco1)C(=O)Nc1ccc(Cl)c([N+](=O)[O-])c1` it is -2.99%; for `O=C(O)c1cccc(N=NN2CCCCCC2)c1` it is 12.7% (active).
For `CCCNC(=O)c1cc2c(c(-c3cccc(-c4ccc(C#N)cc4)c3)n1)[C@@H](CCO)N(C(=O)CC)C2`, the activation is -0.02%.
The figure for `C[C@@H]1CN([C@H](C)CO)S(=O)(=O)c2ccc(C#C[C@@H](C)O)cc2O[C@@H]1CN(C)Cc1ccc(-c2ccccc2)cc1` is 2.28%; for `O=C(OCc1cc(=O)n2ccsc2n1)C1(c2ccc(Cl)cc2)CC1` it is -1.52%.
The same measure for `O=c1[nH]c(-c2ccccc2)cn1C1CCN(Cc2ccc(-c3nc4ccc(F)cc4nc3-c3ccccc3)cc2)CC1`: 2.08%.
The figure for `C/C(=N\NC(=S)NC1CCCCC1)c1ccc(C)o1` is 3.96%; for `O=C(COc1cccc(Cl)c1)NCc1ccccc1` it is 10.5% (active); for `O=C(CSc1nnc(-c2ccccn2)n1-c1ccc(Cl)cc1)Nc1ccccc1-c1ccccc1` it is -5.11%.
With `O=C(COC(=O)/C=C/c1ccc2c(c1)OCO2)NC1CCS(=O)(=O)C1` (stereo not drawn), the activation was -2.83%.
The same measure for `Clc1cccc(Cc2c(-c3cccc(Cl)c3)nc3ccc(Cl)cn23)c1`: 6.04%; for `C=CCN(C(=O)[C@@H](CCCC)[C@@H](O)c1ccc(Cl)cc1)c1ccccc1`: 1.69%.
Consider `O=S(=O)(c1ccc(SCc2ccccc2)nc1)N1CCCCCC1`, for which the activation was 3.56%.
In the case of `CCOC(=O)Cn1c2c(n(-c3ccc(F)cc3)c1=O)C=C(c1ccccc1)[C@@H](C)C(C(=O)N(C)C1CCCCC1)=C2`, the activation was -2.75%.
The figure for `O=C(Nn1cnc2ccccc2c1=O)c1ccc([N+](=O)[O-])cc1Cl` is -0.41%.
Take `CC(=O)c1ccc(NC(=O)CSC(=S)N2CCCC2)cc1`: the activation was 7.4%.
The same measure for `Clc1ccc(Nc2nc(-c3cccs3)cs2)nc1`: 19.5% (active); for `CC(C)(C)C1CCC(=NNC(=O)c2cc(-c3ccccc3)n[nH]2)CC1` (stereo not drawn): 6.27%.
The same measure for `O=C(NCCc1ccc(F)cc1)c1n[nH]c2ccccc12`: 4.51%; for `O=C(NCCOc1ccccc1)c1ccccc1`: 14.6% (active).
The figure for `Cc1ccc(-c2cn3cc(C)ccc3n2)cc1` is -15.8%; for `O=C(Nc1ccn(Cc2ccccc2)n1)c1n[nH]c([N+](=O)[O-])c1Cl` it is 16.8% (active); for `CC(C)Cc1cc(C(=O)Nc2cc(Br)ccc2O)no1` it is 6.04%.
On to `CC(=O)N1C(C)c2ccccc2C(C)(C)CC12CCCCC2` (stereo not drawn), for which the activation was -2.75%.
With `O=C(c1ccc(Cl)cc1)n1cnc2ccccc21`, the activation was 0.03%.
The same measure for `O=C(Nc1ccc(-c2nnc(-c3ccccc3)o2)cc1)C1CCCO1` (stereo not drawn): 13.7% (active); for `Cc1cccc(OCC(=O)NC2CC(C)(C)NC(C)(C)C2)c1`: 0.72%.
The figure for `CCOC(=O)c1csc(CCNC(=O)c2oc3c(Cl)cc(C)cc3c2C)n1` is 1.98%; for `CCOC(=O)[C@]12CCCC3=C1N(CCC3)C(=O)[C@@H](CC(=O)NCC13CC4CC(CC(C4)C1)C3)C2` it is 0.11%; for `C[C@@H]1CN([C@@H](C)CO)C(=O)c2c(c3ccccc3n2C)-c2ccccc2CO[C@H]1CN(C)C(=O)C1CC1` it is 0.34%.
Consider `CC(NC(=O)c1ccco1)C(=O)Nc1nc(-c2ccccn2)cs1` (stereo not drawn), for which the activation is 1.66%.
The same measure for `Cc1ccc(-n2nc3cc(C)c(NC(=O)c4cccnc4)cc3n2)cc1`: 3.33%.
The figure for `CCC1(C)COC(c2ccc(OC)c(OC)c2)OC1` (stereo not drawn) is -1.37%; for `CC(=O)Nc1cccc(C(=O)OCC(=O)NCc2cc(C)c(O)c(C)c2)c1` it is 3.44%.
